The campaign covered roughly 2,400 compounds. About 220 (9.2%) were called active. The entries come from a sample that favours actives as a whole. A number with no mark means an inactive call.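 Rule for the calls: active = signal change above the mean of dofetilide-free buffer controls plus 3 SD, so a positive margin; inactive = the rest.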

Data on 51 compounds can be found in PubChem BioAssay AID1839 (Johns Hopkins Ion Channel Center, 2009).

A short description of this assay: nonspecific flux effects in parental CHO-K1, confirmation, counter-screen for hERG block protection project, cell-based, CHO-K1 parental line, FluxOR thallium flux (AID 1839).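 Note: compounds applied alone with no dofetilide to cells lacking hERG.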 Particulars: CHO-K1 parental cells, FluxOR thallium flux fluorescence; at 10 µM. In general terms: Counterscreens check selectivity or assay interference.
As for `Cc1ccc(NC(=S)NC(=O)c2ccc(Br)o2)c(C)c1`, the signal change vs control minus 3*SD hit threshold (margin above threshold, higher = more increase) was -19.5%. As to `Cc1nnc(NC(=O)CN2CCN(Cc3ccc(F)cc3Cl)CC2)s1`, the signal change vs control minus 3*SD hit threshold (margin above threshold, higher = more increase) is -35.7%. For the compound `Cc1ccc(C)c(NC(=S)NNC(=O)c2csc3c2CCC(C)C3)c1` (stereo unspecified), the signal change vs control minus 3*SD hit threshold (margin above threshold, higher = more increase) is -16.3%. Take `COC(=O)c1sc(NC(=S)NC(=O)c2ccccc2F)nc1C`: the signal change vs control minus 3*SD hit threshold (margin above threshold, higher = more increase) is -6.2%. In the case of `CCc1ccc(NC(=O)C(=O)NNC(=O)c2cccs2)cc1` it was 18.1% (active). `Cc1cccc(C)c1NC(=O)Cn1cnc2c(=O)n(C)c(=O)n(C)c21`: the signal change vs control minus 3*SD hit threshold (margin above threshold, higher = more increase) was -26.9%. For `CC1CCCCC1NC(=S)NC(=O)c1sc2ccccc2c1Cl` (stereo unspecified), the signal change vs control minus 3*SD hit threshold (margin above threshold, higher = more increase) was -26.5%.

For the compound `O=C(Cn1nnc(-c2cccc(C(F)(F)F)c2)n1)N1CCCCCC1`, the signal change vs control minus 3*SD hit threshold (margin above threshold, higher = more increase) is -29.6%. Consider `Cc1ccccc1C(=O)Nc1nc(=S)ss1`, for which the signal change vs control minus 3*SD hit threshold (margin above threshold, higher = more increase) was 9.5% (active). With `Cc1ccc(C(=O)n2c(-c3ccccc3)cnc2SCC(=O)Nc2ccc(C)cc2C)cc1` the figure was -8.7%; with `Cn1c(=O)c(Sc2ccccc2)c(O)c2ccccc21`, -14.2%. On to `O=C(NC(=S)N1CCN(C/C=C/c2ccccc2)CC1)c1ccc(Cl)nc1`, for which the signal change vs control minus 3*SD hit threshold (margin above threshold, higher = more increase) was -22.6%.

In the case of `CCn1c(=S)[nH]c2sc3c(c2c1=O)CCCC3`, the signal change vs control minus 3*SD hit threshold (margin above threshold, higher = more increase) was 8.5% (active).

`CC(/C=C1\SC(=S)N(c2ccc(C(=O)O)cc2)C1=O)=C\c1ccccc1`: the signal change vs control minus 3*SD hit threshold (margin above threshold, higher = more increase) is -40.7%. Regarding `O=c1c2c3c(sc2[nH]c(=S)n1Cc1ccco1)CCC3`, the signal change vs control minus 3*SD hit threshold (margin above threshold, higher = more increase) was -6.1%. In the case of `Cc1cc(C)cc(-n2ncc3c2CCCC3NC(=O)c2csnn2)c1` (stereo unspecified) it was -40.3%; in that of `Cc1cccc(C(=O)NC(=S)N2CCc3ccccc3C2)c1`, -1.3%.

As for `O=C(O)c1ccccc1P(=O)(c1ccccc1)c1ccccc1`, the signal change vs control minus 3*SD hit threshold (margin above threshold, higher = more increase) is -29.2%.

Consider `CC1CCc2sc(-c3n[nH]c(=S)o3)cc2C1` (stereo unspecified), for which the signal change vs control minus 3*SD hit threshold (margin above threshold, higher = more increase) is -19.1%. On to `CC1CCCCC1NC(=S)NC(=O)c1cccs1` (stereo unspecified), for which the signal change vs control minus 3*SD hit threshold (margin above threshold, higher = more increase) is 3.7% (active). In the case of `CC(=O)c1c(N)[nH]c(-c2ccccc2)nc1=S` it was -6.7%. Turning to `O=C(Nc1cccc(N=Cc2cc(Cl)cc(Br)c2O)c1)c1ccco1`, the signal change vs control minus 3*SD hit threshold (margin above threshold, higher = more increase) was -5.5%. Regarding `O=C(NC(=S)N1CCc2ccccc21)c1ccccc1Cl`, the signal change vs control minus 3*SD hit threshold (margin above threshold, higher = more increase) was 9% (active).

For the compound `Cc1cc(C(=O)NNC2CC(=O)N(c3ccc4ccccc4c3)C2=O)c(C)o1` (stereo unspecified), the signal change vs control minus 3*SD hit threshold (margin above threshold, higher = more increase) is -24.7%. On to `Clc1ccc(Nc2nc3cccnc3s2)cc1`, for which the signal change vs control minus 3*SD hit threshold (margin above threshold, higher = more increase) was -29.8%.

Consider `COc1ccc(S(=O)(=O)Nc2ccc(O)c3ccccc23)cc1`, for which the signal change vs control minus 3*SD hit threshold (margin above threshold, higher = more increase) is -41.6%. On to `CCOc1cc(N2CCOCC2)c(OCC)cc1NC(=O)CCC1CCCC1`, for which the signal change vs control minus 3*SD hit threshold (margin above threshold, higher = more increase) was -19.4%. `O=c1c(-c2ccccc2)nc(-c2ccccc2)cn1O`: the signal change vs control minus 3*SD hit threshold (margin above threshold, higher = more increase) was 27.1% (active). Consider `CN(CCc1ccccn1)C(=O)CCC1CCCN(C(=O)c2ccsc2)C1` (stereo unspecified), for which the signal change vs control minus 3*SD hit threshold (margin above threshold, higher = more increase) is -22.3%. For the compound `O=C(N/N=C/C(Cl)=C/c1ccc([N+](=O)[O-])cc1)C(=O)Nc1ccc(C(=O)O)cc1`, the signal change vs control minus 3*SD hit threshold (margin above threshold, higher = more increase) was -32.7%. For the compound `Cc1ccc(S(=O)(=O)c2nnn3c2nc(N2CCOCC2)c2ccccc23)c(C)c1`, the signal change vs control minus 3*SD hit threshold (margin above threshold, higher = more increase) was -25.3%. Consider `Cn1c(=S)[nH]c2scc(-c3cccs3)c2c1=O`, for which the signal change vs control minus 3*SD hit threshold (margin above threshold, higher = more increase) is 27.9% (active). Consider `CCOc1ccc(NC(=S)NC(=O)c2ccco2)cc1`, for which the signal change vs control minus 3*SD hit threshold (margin above threshold, higher = more increase) was -15.7%. As to `N=C1S/C(=C\c2ccc(-c3cccc(Cl)c3)o2)C(=O)N1c1nccs1`, the signal change vs control minus 3*SD hit threshold (margin above threshold, higher = more increase) is -18.8%. Turning to `O=C1NC(=S)/C(=C\c2ccc(-c3ccccc3Cl)o2)S1`, the signal change vs control minus 3*SD hit threshold (margin above threshold, higher = more increase) is -34.6%. Take `COc1ccccc1Cn1c(=S)[nH]c2ccc(Br)cc2c1=O`: the signal change vs control minus 3*SD hit threshold (margin above threshold, higher = more increase) was -15.7%.

Take `O=C(CCC(=O)Nc1ccccc1)NNC(=O)c1ccco1`: the signal change vs control minus 3*SD hit threshold (margin above threshold, higher = more increase) was -34.1%. With `O=C(NC(=S)Nc1ccc(N2CCOCC2)c(Cl)c1)c1sc2ccccc2c1Cl`, the signal change vs control minus 3*SD hit threshold (margin above threshold, higher = more increase) was -3.9%. For `CS(=O)(=O)N1CCN(c2ccccc2NC(=O)Nc2cccc(Cl)c2)CC1`, the signal change vs control minus 3*SD hit threshold (margin above threshold, higher = more increase) was -32.6%.

On to `COc1ccccc1/C=C1\SC(=S)N(NS(=O)(=O)c2ccc(C)cc2)C1=O`, for which the signal change vs control minus 3*SD hit threshold (margin above threshold, higher = more increase) was -41.8%. For the compound `CC(Oc1ccc(Cl)cc1Cl)C(=O)NC(=S)N1CCc2ccccc21` (stereo unspecified), the signal change vs control minus 3*SD hit threshold (margin above threshold, higher = more increase) was -7.9%. As for `Cc1cc(C)n(-c2nc3sc4c(c3c(=O)[nH]2)CCCC4)n1`, the signal change vs control minus 3*SD hit threshold (margin above threshold, higher = more increase) was -29.7%. As for `Cc1ccc(N=Cc2cc(Br)cc(Cl)c2O)cc1`, the signal change vs control minus 3*SD hit threshold (margin above threshold, higher = more increase) was -4.8%. With `COc1cccc(NC(=O)c2nn(-c3ccc(OC)cc3OC)c(=O)c3ccccc23)c1` the figure was -26.1%; with `CCCOC(=S)NC(=O)c1sc2ccccc2c1Cl`, -4%. In the case of `CCOC(=O)c1cnc(-n2nc(C)cc2C)nc1Nc1cccc(C(=O)O)c1`, the signal change vs control minus 3*SD hit threshold (margin above threshold, higher = more increase) was -22.1%. Regarding `COc1ccccc1C(=O)NNC(=O)C(=O)NCc1ccccc1`, the signal change vs control minus 3*SD hit threshold (margin above threshold, higher = more increase) is 3.6% (active). `COc1cccc(OCC(=O)NNC(=O)C(=O)Nc2cccc(C)c2)c1`: the signal change vs control minus 3*SD hit threshold (margin above threshold, higher = more increase) was 0.8% (active). On to `O=C(NCc1cccs1)C1CC(c2ccc(F)cc2)=NO1` (stereo unspecified), for which the signal change vs control minus 3*SD hit threshold (margin above threshold, higher = more increase) was -40.3%.

As to `C/C(=N\NC(N)=S)c1ccncc1`, the signal change vs control minus 3*SD hit threshold (margin above threshold, higher = more increase) was -26.5%. In the case of `Oc1c(Br)cc(Br)cc1C=Nc1ccc2c(c1)OCCO2`, the signal change vs control minus 3*SD hit threshold (margin above threshold, higher = more increase) was -5.9%.
